The list is not random: actives were taken first. Their share in the collection is about 3.5%.
BoNT-F LC inh = BoNT/F light chain protease inhibitors, primary screen, biochemical, flow cytometry, MLPCN library | AID 588497, 2011 | Botulinum neurotoxin type F light chain protease (Clostridium botulinum) | Multiplex microsphere protease cleavage assay | inhibition, % at 10 µM | 360,000 compounds, 0.22% hits; in the data active means inhibition above about 35%, passing the limit was not always enough; inconclusive means no clear call, values can overlap the other calls; further: plate controls were buffer without enzyme for full effect and enzyme alone for no effect
BoNT A protease = BoNT/A light chain protease inhibitors, primary screen, biochemical, flow cytometry, MLPCN library | multiplex microsphere protease substrate cleavage | inhibition, % at 10 µM | 360,000 compounds, 0.17% hits; further: plate controls were buffer without enzyme for full effect and enzyme alone for no effect
Autofluor counter = counter-screen for toxin protease inhibitors: compound fluorescence; compound autofluorescence counterscreen, microsphere flow cytometry; hits give high values; fluorescence intensity (test concentration not listed); 360,000 compounds, 3.1% hits; in the data active means fluorescence intensity above about 16000; inconclusive means no clear call, values can overlap the other calls
3CLpro inhibitor = SARS-CoV 3CLpro protease inhibitors, primary screen, biochemical, quenched FRET; recombinant SARS-CoV 3CLpro, quenched FRET peptide cleavage; inhibition, % at 6 µM; Replicase polyprotein 1ab (Severe acute respiratory syndrome coronavirus), P0C6X7; 290,000 compounds, 0.14% hits; AID 1706, 2009; in the data active means inhibition above about 12%
Anthrax LF prot = Bacillus anthracis LF protease inhibitors, primary screen, biochemical, multiplex microsphere, MLPCN library | Lethal factor (Bacillus anthracis), P15917 | 360,000 compounds, 0.12% hits | multiplex microsphere protease cleavage assay | inhibition, % at 10 µM; further: plate controls were buffer without enzyme for full effect and enzyme alone for no effect
Active calls of the source: *; ? = inconclusive; / = no result given. Unless noted, no stated cut-off is given here; in the data, active means inhibition above about 30%; inconclusive means no clear call, values can overlap the other calls; inactive means below that.

SMILES	BoNT-F LC inh	BoNT A protease	Autofluor counter	3CLpro inhibitor	Anthrax LF prot
Cn1c(S(=O)(=O)c2ccc([N+](=O)[O-])cc2)nc(Br)c1Br	?	-0.4	4076	-0.4	-10.4
COc1cccc(CNc2ncc(Br)cc2Br)c1O	0.6	-0.3	3394	7.0	-0.2
COc1ccc(CCNC(=O)c2cc(-c3cc(C)c(C)cc3O)n[nH]2)cc1OC	0.2	0.4	22479*	0.9	-1.6
N#CCO/N=C(\c1ccccc1)c1ccncc1	-1.9	?	16207*	-2.1	-1.9
CC(C)CCOc1ccc(C(=O)NCC(c2cccs2)N2CCOCC2)cc1 (configuration not stated)	-39.4	-17.7	?	/	-6.2
CN1CCC(OC(=O)c2cccc(Br)c2)CC1	2.6	2.6	21018*	-1.7	0.4
O=C(NCCCCCCNC(=O)c1ccc(Br)s1)c1ccc(Br)s1	-0.5	0.4	23002*	-0.6	-0.4
CCC(=O)N(c1nnc(SCC(=O)c2ccc[nH]2)s1)C1CC1	-12.4	0.2	3292	/	2.6
O=C(Nc1ccc2oc(-c3ccccc3)nc2c1)c1ccc2c(c1)OCCO2	1.7	0.3	22968*	5.1	-1.0
COc1ccccc1NC(=O)Nc1ccccc1N1CCOCC1	9.0	0.2	5863	-0.2	-1.5
O=C(Nc1ccccc1)c1n[nH]c(Cn2cncn2)n1	-0.8	-1.5	23808*	-0.9	-4.6
CC(C)(C)c1cc(NC(=O)c2ccco2)n(-c2ccccc2)n1	-0.3	-0.1	4087	2.4	-0.4
Cc1ccc(C2CC(=O)c3cnc(N4CCc5ccccc5C4)nc3C2)cc1 (configuration not stated)	1.9	?	19424*	-3.0	-3.0
Cc1cc(-c2n[nH]c(=S)n2-c2ccccc2C)cs1	-3.2	0.0	2102	3.1	0.6
Cc1ccc(NC(=O)CCn2c(=O)oc3ccccc32)cc1	-18.4	0.9	4253	-2.3	-0.8
COc1ccc(-n2nnnc2S(=O)(=O)Cc2ccc(C(=O)O)cc2)cc1	3.3	5.9	17765*	-1.1	-11.4
CC(=O)NNc1cc(N2CCOCC2)nc(N2CCOCC2)n1	-9.6	0.4	6265	3.0	0.9
CCOc1ccc(NC(=O)/C=C/c2ccc(OC)cc2)c([N+](=O)[O-])c1	-7.2	0.1	2123	-1.7	-4.1
CCOC(=O)C1CCN(C(=O)c2sc3nc(C)nc(N4CCC(C)CC4)c3c2C)CC1	-4.0	-3.0	21764*	-1.6	-1.4
CC(C)N=Cc1c(O)[nH]c2ccccc12	-4.4	-2.5	21450*	-4.5	-2.3
COc1cc(OC)c(C2=NOC(C(=O)NCCc3ccccc3)C2)cc1Cl (configuration not stated)	-1.4	-1.8	23621*	0.6	-1.8
CC(C)(C)c1csc(NC(=O)CCc2ccccc2)n1	15.8	-1.0	4418	4.3	-3.3
CN(C)c1ccc(/C=N/NC(=O)c2ccccc2O)o1	-8.5	-0.2	1988	1.5	-0.2
O=C(Nc1ccccc1C(F)(F)F)N1CCN(c2ccc3nnc(-c4ccc(F)cc4)n3n2)CC1	-8.6	0.2	10256	-8.2	-0.9
Cc1nnc(NC(=O)C2CCCO2)s1 (configuration not stated)	10.3	-1.4	4025	1.3	2.4
SMILES	BoNT-F LC inh	BoNT A protease	Autofluor counter	3CLpro inhibitor	Anthrax LF prot
Cn1c(=O)c(=O)n(C)c2cc(S(=O)(=O)N3CCN(c4cccc(C(F)(F)F)c4)CC3)ccc21	0.2	-0.8	21964*	-0.7	-0.2
Cc1nc2ccccc2n1/N=C/c1cccnc1	-3.3	-3.2	24451*	-3.1	-3.5
Cc1cccc(S(=O)(=O)NC(=O)C2(C)CCN2C(=O)C2(c3ccc(Cl)cc3)CC2)c1 (configuration not stated)	-4.4	-0.5	3702	/	-3.2
Cc1ccc(Nc2nc(C(=O)NCc3ccco3)cs2)cc1	-5.0	-5.2	21266*	4.1	-2.4
NS(=O)(=O)c1ccc(NC(=O)CSc2nnc(COc3ccccc3Cl)n2C2CC2)cc1	0.6	-0.7	2514	3.3	-1.4
Cc1nc(-c2ccccc2)sc1C(=O)O	2.4	0.1	4649	5.5	0.1
COc1ccccc1NC(=O)CN(c1ccccc1)S(=O)(=O)c1ccccc1	-4.9	-6.5	?	-1.0	-13.0
O=S1(=O)CC2(N3CCOCC3)CCCCC21 (configuration not stated)	1.2	1.5	19624*	-0.4	-1.9

Bioassay records deposited in PubChem by several laboratories.
